# D3 antag – D3 dopamine receptor (human) antagonism; P35462; D3R cells, DiscoveRx beta-arrestin luminescence, antagonist mode; stronger effect = lower value; max response, negative = inhibition, %; hit rate 2.5% among 360,000; in the data active = max response below about -50%; inconclusive = no clear call, values can overlap the other calls; note: % is set by controls: 0 for no effect and ±100 for the full control effect
# Target sequence (P35462 whole entry, looked up): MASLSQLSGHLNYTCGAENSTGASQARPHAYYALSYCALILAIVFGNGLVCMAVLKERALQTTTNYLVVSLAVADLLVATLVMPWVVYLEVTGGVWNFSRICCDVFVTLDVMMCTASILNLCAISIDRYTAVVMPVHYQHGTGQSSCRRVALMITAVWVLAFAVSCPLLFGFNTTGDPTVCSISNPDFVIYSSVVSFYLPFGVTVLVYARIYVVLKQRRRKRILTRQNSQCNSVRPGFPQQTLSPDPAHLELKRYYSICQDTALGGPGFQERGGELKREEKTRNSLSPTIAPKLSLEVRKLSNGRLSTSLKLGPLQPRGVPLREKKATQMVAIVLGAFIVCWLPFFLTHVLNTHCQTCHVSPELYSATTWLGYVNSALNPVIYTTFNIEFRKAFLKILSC
#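 Cells plated overnight at 1500 cells/well, then exposed to library compounds with dopamine controls for 90 minutes at 37 degrees C. DiscoveRx reagent added for 30–60 minutes at room temperature; luminescence read, quantitative HTS format.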
# IL-1B inflam inh – inhibitors of inflammasome signaling (IL-1 beta secretion) | THP-1 LPS/ATP IL-1B secretion, AlphaLISA, 16 h; stronger effect = lower value | activity change, % at 57.5 µM | hit rate 4.7% among 360,000; in the data active = activity change below about -50%; inconclusive = mostly about -30% to -49%; note: % is set by controls: 0 for no effect and ±100 for the full control effect
#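 THP-1 cells pretreated 1 hr with compounds (up to 57.5 uM final), then stimulated with LPS (250 ng/mL final) plus ATP (1.25 mM final); secreted IL-1B measured by AlphaLISA after 16 hr, decreased signal indicating inhibition.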
# TDP1 cell noCPT – qHTS for Inhibitors of human tyrosyl-DNA phosphodiesterase 1 (TDP1): qHTS in cells in absence of CPT. DT40 Tdp1-/- hTDP1 cells, no CPT, ATP luminescence, 48 h. Potency, µM (doses to about 46.2 µM), for inactives: top-dose activity change, negative = growth inhibition, actives largely listed as inhibitors. hit rate 15% among 420,000; note: potency is the fitted concentration of half-maximal effect; % is set by controls: 0 for no effect and ±100 for the full control effect; nearly all actives have a fitted effect of over 55% in size
#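 No-CPT arm: Tdp1-/-;hTDP1 DT40 cells (400/well) plus compounds, incubated ≥48 hr at 37 °C. Readout CellTiter-Glo luminescence.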
# DT40 TDP1 CPT – growth inhibition of DT40 Tdp1-/-;hTDP1 cells with camptothecin (screen for TDP1 inhibitors); chicken DT40 Tdp1-/-;hTDP1 cells + 20 nM CPT, ATP luminescence, 48 h; Potency, µM (doses to about 46.2 µM), for the others: at the top dose activity change, negative = growth inhibition, most hits filed as inhibitors; hit rate 12% among 420,000; note: potency is the fitted concentration of half-maximal effect; % is set by controls: 0 for no effect and ±100 for the full control effect; nearly all actives have a fitted effect of over 55% in size
#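 Cell growth measured by CellTiter-Glo luminescence after a minimum 48 h, 37 C compound exposure with 20 nM CPT in Tdp1-knockout DT40 cells stably expressing hTDP1, seeded 400/well; qHTS titration format.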
# DRD3 agonist – D3 dopamine receptor (human) agonism; P35462; D3R DiscoveRx beta-arrestin cells, luminescence, 90 min; max activation, %; hit rate 0.58% among 410,000; in the data active = max activation above about 30%; note: 0% is about no effect
#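 Cells at 1500/well, incubated overnight, then treated with pinned compounds (dopamine as control) for 90 min at 37 degrees C. DiscoveRx reagent added for 30 - 60 minutes at room temperature; luminescence read.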
# ClpP mod – qHTS Assay for Activators of ClpP | purified B. subtilis ClpP, FRET peptide cleavage, 20 min | Potency, µM (titrated, usually from 57.5 µM), without a hit: top-dose activity change, negative = active | hit rate 1.9% among 340,000; active = well fitted falling curve with a large enough effect; inconclusive = small, poorly fitted or top-dose-only effect; inactive = no such curve, though single readings can be large or run the other way; note: potency is the fitted concentration of half-maximal effect; the source files actives as falling curves though it sought activators and does not explain the sign; nearly all actives have a fitted effect of over 65% in size
# Target sequence (P80244 whole entry, looked up): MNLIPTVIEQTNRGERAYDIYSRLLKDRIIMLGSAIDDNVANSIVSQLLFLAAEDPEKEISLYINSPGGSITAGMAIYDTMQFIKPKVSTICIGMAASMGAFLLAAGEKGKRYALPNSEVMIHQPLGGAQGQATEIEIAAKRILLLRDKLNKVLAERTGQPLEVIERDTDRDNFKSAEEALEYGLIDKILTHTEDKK
#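 Buffer: 100 mM Tris/HCl pH8, 100 mM KCl, 0.05% low protease BSA, 2.5% glycerol, 0.01% Tween-20. ClpP 10 microg/mL final; 20 min RT; delta FRET normalized to ADEP and DMSO controls.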
# Numbers without * were called inactive; ? = inconclusive; · = no result shown; [ ] = remark or other dose. In the library only some 21% were active in any assay of this set; here they are far more common. Unless noted, calls come from the whole dose curve; as a rule, active = well fitted inhibition curve with a large enough effect; inconclusive = small, poorly fitted or top-dose-only effect; inactive = flat fitted curve, though single readings scatter.
SMILES,D3 antag,IL-1B inflam inh,TDP1 cell noCPT,DT40 TDP1 CPT,DRD3 agonist,ClpP mod
COc1ccccc1N(CC(O)Cn1c2ccccc2c2ccccc21)S(=O)(=O)c1ccccc1 (stereo not drawn),5,-101*,?,?,-3,·
Cc1ccc(NC(=O)c2ccc(Cl)cc2Cl)c(C(=O)c2ccccc2)c1,·,·,?,?,-5,1%
Cc1[nH]n(C(N)=S)c(=O)c1N=Nc1ccccc1C(F)(F)F,18,-7,15µM*,?,3,3%
COc1ccccc1Nc1nc2c(s1)CCC2,-18,-11,?,15µM*,1,-5%
CC(C)CN1Cc2ccccc2Oc2cc(Br)ccc2S1(=O)=O,-62*,37,?,?,5,1%
Cn1nc(C(=O)NNC(=O)CCc2ccccc2Cl)c2ccccc2c1=O,7,-12,2%,-3%,0,-2%
CC1CCC(NC(=O)CCS(=O)(=O)c2ccc3c(c2)NC(=O)C(C)S3)CC1 (stereo not drawn),-11,27,-24%,?,-5,2%
COc1ccc(C2C(C#N)=C(N)Nc3onc(C(C)(C)C)c32)c(OC)c1 (stereo not drawn),24,-30,18µM*,?,2,-4%
CN1CCN2c3ccccc3CC3(C(=O)OC(C)(C)OC3=O)C2C1 (stereo not drawn),·,·,-9%,5%,·,-3%
Cc1ccc([C@@H]2C[C@H]3[C@@H](CN2S(=O)(=O)c2ccc(Cl)cc2)C(=O)C[C@@H](c2ccc(Cl)cc2)N3S(=O)(=O)c2ccccc2C)cc1,-7,13,?,-21%,4,-1%
CCOC(=O)c1c(NC(=O)CSc2nnnn2-c2ccccc2OCC)sc2c1CC(C)(C)NC2(C)C,-4,-78*,15µM*,?,1,-1%
O=[N+]([O-])c1cccc(-c2noc3c2-c2nc(Cc4cccc5ccccc45)sc2CC3)c1,24,16,23%,-4%,-5,-2%
COc1ccccc1NC(=O)c1cc2c(cc1Cl)N1CCCCCC1=NS2(=O)=O,18,8,-23%,1%,4,?
CCN1CCN(CCC(=O)Nc2cccc(C)c2)CC1,-5,2,21%,18%,-3,·
CC(=O)c1cccc(Nc2ncnc3ccc(Br)cc23)c1,-17,117,21µM*,16µM*,1,·
CCOc1c(Br)cc(C(=O)Nc2cccc(S(=O)(=O)N3CCOCC3)c2)cc1OC,8,-20,23µM*,?,-2,1%
CN1CC=C2C(C#N)=C(N)C(C#N)(C#N)C(c3cccc(Cl)c3Cl)C2C1 (stereo not drawn),-25,-103*,?,23µM*,-1,?
O=C(Nc1ccccn1)c1ccc(Br)s1,-5,-64*,-17%,1%,2,-1%
O=C(N/N=C/c1cc2c3c(c1O)CCCN3CCC2)c1ccccc1O,6,221,4.6µM*,3.7µM*,-8,·
O=C1C=CC2C(c3ccc4c(c3)OCO4)CC1N2Cc1ccccc1 (stereo not drawn),3,-18,6.5µM*,8.2µM*,-2,-14%
c1ccc(C[C@H]2CN=C(Nc3ccccc3)N2CC2CCC2)cc1,-16,-9,?,?,-28,-1%
O=C(Nc1cccc(S(=O)(=O)Nc2ccccc2Cl)c1)c1ccc(N2CCCC2)c([N+](=O)[O-])c1,-17,2,-22%,-2%,-3,0%
NC(=O)c1c(NC(=O)c2ccccc2)sc2c1CCc1ccccc1-2,18,15,-29%,-13%,14,32µM*
Cc1cc([N+](=O)[O-])nn1CCC(=O)Nc1nccs1,-12,13,6%,0%,-3,·
COc1ccc(/C(N)=N/OC(=O)CCCN2C(=O)c3ccccc3C2=O)cc1OC,-8,25,-19%,-18%,41*,·
SMILES,D3 antag,IL-1B inflam inh,TDP1 cell noCPT,DT40 TDP1 CPT,DRD3 agonist,ClpP mod
O=C(c1cc(=O)c2ccccc2o1)N1CCCc2ccccc21,8,22,5%,2%,-3,0%
COc1ccc(Nc2cc(C)c3cc([N+](=O)[O-])ccc3n2)cc1,?,-21,?,?,-8,-3%
Cc1ccc(C(=O)C2CCNCC2)cc1,-65*,-3,-21%,-20%,-6,-2%
Cc1noc(C)c1C(=O)N1CCC2(CCN(C(=O)NC(C)C)CC2)CC1,·,·,-3%,-4%,·,·
O=C(N/N=C/C(Br)=C/c1ccccc1)C1CC1,4,-76*,13µM*,8.2µM*,12,0%
CC1Cc2nc(SCC(=O)Nc3ccc(F)cc3)n(C)c(=O)c2S1 (stereo not drawn),33,-11,?,23µM*,5,-1%
Cc1ccccc1-c1ccc(CN2C(C)C(=O)N(Cc3cn(Cc4ccco4)nn3)CCS2(=O)=O)cc1 (stereo not drawn),9,?,?,?,0,-2%
COc1cccc2c(=O)c3ccccc3oc12,0,-27,-17%,6%,7,?
O=C1c2oc3ccccc3c(=O)c2C(c2cccc(Cl)c2)N1c1ccccn1 (stereo not drawn),·,·,?,17%,3,-3%
Cc1nn(-c2ccccc2)c2sc(C(=O)N(CC(=O)NC3CCCC3)Cc3ccco3)cc12,-2,?,16µM*,?,0,?
CCN1C(=O)N/C(=C/c2ccc(C)o2)C1=O,3,0,21µM*,23µM*,13,-2%
COC(=O)c1cccc(-c2cc(Cl)c3c(c2)CC(CNC(=O)c2cccnc2)O3)c1 (stereo not drawn),·,·,?,17%[9.04 µM],·,·

# Source: PubChem
